Screen size: about 69,000 compounds; about 8,600 (12%) showed an effect of 50% or more. This is one part of a sample in which strong results are shown more often than they occur.
system: Plasmodium berghei; experiment: Screen against P. berghei liver stage (PbLuc), transformed with Luciferase, at 10uM; type: functional, HepG2; conditions: tested at 10 uM

| SMILES | INHIBITION |
| --- | --- |
| CC(C)(C)CC(NC(=O)c1nc(=O)[nH][nH]1)c1ccc(F)cc1 (stereo not drawn) | 22.8% |
| Cc1nc2ccccc2c(=O)n1CCCC(=O)N1CCNC(=O)CC1 | 4.37% |
| CN(Cc1nc(Cc2cccc(F)c2)no1)C1CCOCC1 | -24.2% |
| CC[C@H](C)Nc1nccc(-c2cnc3sc(C)cn3c2=O)n1 | 39.7% |
| Cc1noc(C)c1CN1C[C@@H]2C[C@@H](C)O[C@@H]2C1 | -10.2% |
| Cc1ccn(-c2ccccc2NCc2ncc[nH]2)n1 | 7.9% |
| COc1ccc(Cn2nnnc2SCC2CCCN(C)C2)cc1 (stereo not drawn) | 40.5% |
| NC(=O)NC(CC(=O)N1CCc2sccc2C1)c1ccccc1F (stereo not drawn) | 3.3% |
| O=C(Cc1cccnc1)N1CCC2(CCN(C3CCOC3)CC2)C1 (stereo not drawn) | -1.83% |
| CCn1ncc(Nc2[nH]cnc3nncc2-3)c1C | 31.2% |
| O=S(=O)(Cc1ccccc1F)NC(CO)c1ccco1 (stereo not drawn) | 45.1% |
| Cc1ccc(-c2cc(CNC(=O)N3CCSCC3)on2)cc1 | -5.25% |
| O=C(NCc1ccccc1)[C@H]1C[C@H]2CN(S(=O)(=O)C3CC3)C[C@@H]1O2 | 31.8% |
| Cc1n[nH]c(CN2CCN(c3ncnc4scc(C)c34)CC2)c1Cl | 68.2% |
| Cn1ccc(C(=O)Nc2cc(F)ccc2OCC2CCCO2)cc1=O (stereo not drawn) | 15.6% |
| COc1cccc(CNC(=O)N2CCN3CCNC(=O)C3C2)c1 (stereo not drawn) | 15.2% |
| CNC(=O)CN1CC[C@H]2CN(C(=O)c3cccn3C)C[C@H]2C1 | 9.51% |
| O=C(CN1C=Nc2ccccc2S1(=O)=O)NCCCc1ccccc1 | 55.2% |
| CC(C)c1cc(N2CCC(C(C)N3CCCC3)CC2)n2nccc2n1 (stereo not drawn) | 73% |
| O=C(C1CCC2(CCN(c3nncs3)CC2)C1)N1CCCC1 (stereo not drawn) | -16.9% |
| c1ccc(NCc2cn3c(n2)CNCC3)nc1 | 42.6% |
| CN1CCN(c2cc(CNCc3cccc4c3OCO4)ccn2)CC1 | 73.9% |
| CN1CCN(c2ccc(F)cc2NC(=O)NCc2ccon2)CC1 | 51.6% |
| Cc1ccccc1S(=O)(=O)N1CCC(c2[nH]ncc2C)C1 (stereo not drawn) | 11.1% |
| Cc1noc(C)c1-c1cc(CC2CCN(C(=O)c3cc[nH]n3)C2)ncn1 (stereo not drawn) | 21.9% |
| CC(NS(=O)(=O)CCc1ccccn1)c1ccccc1Br (stereo not drawn) | -9.35% |
| O=C(c1ccncc1)N1C[C@H]2CC[C@@H](C1)N(S(=O)(=O)c1cccnc1)C2 | -66.4% |
| O=C(NCCC1CCCCO1)c1cc(COc2ccccc2F)[nH]n1 (stereo not drawn) | 25.4% |
